± gives the standard deviation of the averaged measurements. Over roughly 4,100 sequences, “relative kcat/Km (krel) vs genomic leader AAAGAU” has its median near 1.7; the highest 2% begin near 6.5. For the sample, the highest values were picked, then their nearest neighbours and some sequences at random.
Molecular target: T1, E. coli RNase P holoenzyme (M1 P RNA + rnpA protein) (UniProt P0A7Y8)
T1 sequence: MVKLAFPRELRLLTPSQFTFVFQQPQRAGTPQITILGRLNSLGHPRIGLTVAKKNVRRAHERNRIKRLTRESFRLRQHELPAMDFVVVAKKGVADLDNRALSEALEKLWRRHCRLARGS
Assay: relative kcat/Km (krel) vs genomic leader AAAGAU (relative (reference leader = 1)); higher = faster RNase P cleavage
Procedure: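 HTS-Kin: a pool of ptRNA-Met (21C construct) with all 4096 combinations of 5' leader nucleotides N(-6) to N(-1) was processed in vitro by E. coli RNase P (P RNA + rnpA/C5 protein) under multiple-turnover conditions at 37 C, pH 8, 17.5 mM MgCl2. Residual substrate was Illumina-sequenced at several fractions reacted, and relative kcat/Km (krel) was computed by internal competition kinetics, calibrated to the genomic leader (AAAGAU = 1). The listed hexamer is the varied N(-6)..N(-1) leader (DNA letters), and it sits between a fixed 5' stem-loop flank (GCAUGCACGAAAGUGCGUGCUAUGAA) and the mature tRNA-Met starting GGCUACGUAGCUCAGUUGG. Two technical replicates are averaged.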

[1] = fraction of substrate reacted: ~9-10% (9.79% repeat 1, 9.1% repeat 2)
[2] = fraction of substrate reacted: ~13-16% (15.68% repeat 1, 13.17% repeat 2)
[3] = fraction of substrate reacted: ~26-29% (28.66% repeat 1, 26.4% repeat 2)

Row | Sequence | relative kcat/Km [1] | relative kcat/Km [2] | relative kcat/Km [3]
1 | CCAGAC | 2.22 ± 0.29 | 2.1 ± 1.1 | 3.22 ± 0.77
2 | GGTCGC | 1.81 ± 0.88 | 2.0828 ± 0.002 | 3.37 ± 1.1
3 | TACATG | 0.765 ± 0.67 | 1.44 ± 0.13 | 3.16 ± 1.2
4 | CGCAAT | 1.86 ± 0.36 | 2.82 ± 1.1 | 4.14 ± 1.8
5 | TTCGTC | 3.53 ± 1.4 | 4.55 ± 1 | 6.81 ± 3.2
6 | CCCGCA | 3.38 ± 0.43 | 3.43 ± 1.2 | 4.58 ± 1.4
7 | GGATAC | 1.9 ± 1.2 | 1.76 ± 0.55 | 3.05 ± 0.7
8 | GTCTTT | 4.65 ± 1.2 | 5.87 ± 1.4 | 8.44 ± 3.8
9 | ATCGGC |  |  | 1.97 ± 1.5
10 | GTACGC | 2 ± 0.098 | 2.7 ± 0.46 | 3.72 ± 1.3
11 | GGAGCC | 1.22 ± 0.046 | 0.902 ± 0.094 | 1.3 ± 0.38
12 | TAAACA | 1.85 ± 0.81 | 1.35 ± 0.24 | 1.75 ± 0.52
13 | TTCCTT | 4.47 ± 1.3 | 5.24 ± 1.1 | 7.59 ± 3.1
14 | GTGTCT | 0.45 ± 0.21 | 1.24 ± 0.15 | 1.44 ± 0.22
15 | TTCCAT | 4.71 ± 0.96 | 7.43 ± 1.3 | 10.3 ± 4.6
16 | TCCCAT | 4.48 ± 2.4 | 5.74 ± 1 | 8.73 ± 3.7
17 | GACTAC | 4 ± 0.5 | 6.14 ± 3 | 8.43 ± 3.9
18 | ATGCCG |  |  | 0.567 ± 0.043
19 | GTCAGC | 4.18 ± 1.7 | 5.29 ± 0.92 | 7.22 ± 2.9
20 | TATGGT |  |  | 1.77 ± 1.3
21 | CTGAAG |  |  | 2.05 ± 0.18
22 | AACTCT | 2.76 ± 1.1 | 3.3 ± 0.76 | 4.39 ± 1.2
23 | TCGTCC | 3.8 ± 0.41 | 5.03 ± 1.6 | 6.93 ± 3.5
24 | GATCGA | 2.37 ± 0.82 | 2.79 ± 1.2 | 4.26 ± 1.2
25 | ACTCAC | 2.6 ± 1.1 | 2.87 ± 0.13 | 4.43 ± 1.7

Row | Sequence | relative kcat/Km [1] | relative kcat/Km [2] | relative kcat/Km [3]
26 | TGAGAC | 2.71 ± 1.3 | 2.56 ± 0.093 | 4.48 ± 1.3
27 | GAATAT | 2.99 ± 0.33 | 4.3 ± 0.79 | 6.29 ± 3.4
28 | ACCCGA | 3.55 ± 0.39 | 4.06 ± 0.66 | 5.44 ± 1.5
29 | GCCCGG | 0.406 ± 0.099 |  | 0.437 ± 0.31
30 | ACCGCC | 2.87 ± 1.1 | 2.93 ± 0.072 | 4.69 ± 1
31 | GGTTAC | 0.591 ± 0.54 | 1.09 ± 0.22 | 2.13 ± 0.98
32 | TTCACT | 4.07 ± 1.2 | 5.27 ± 1.4 | 7.57 ± 3.1
33 | TGATGT |  | 1.13 ± 1.1 | 1.37 ± 0.91
34 | GTCCAA | 3.74 ± 1.3 | 4.92 ± 0.95 | 7.96 ± 3
35 | TACAAA | 3.89 ± 1.8 | 5.2 ± 0.41 | 7.71 ± 3
36 | CTACGT | 0.396 ± 0.012 | 0.978 ± 0.12 | 1.13 ± 1.1
37 | GACGAC | 3.35 ± 0.49 | 5.87 ± 1.6 | 7.89 ± 2.8
38 | AGTAGG |  |  | 1.52 ± 0.61
39 | CTGGCG | 0.881 ± 0.58 |  | 0.461 ± 0.2
40 | AGCTAA | 3.22 ± 1.8 | 3.61 ± 1 | 5.8 ± 3
41 | TCTACA | 1.43 ± 0.68 | 1.87 ± 0.44 | 2.46 ± 1.1
42 | TTTTTT | 3.31 ± 1.9 | 3.41 ± 0.27 | 4.9 ± 1.7
43 | CCGTGC | 1.254 ± 0.0079 | 0.908 ± 0.54 | 1.84 ± 0.71
44 | TAATAA | 3.59 ± 2 | 4.41 ± 0.57 | 5.5 ± 2.2
45 | CACAAA | 3.35 ± 0.11 | 4.93 ± 1.2 | 6.59 ± 2.9
46 | TGCAAC | 1.87 ± 0.58 | 1.45 ± 0.22 | 2.22 ± 0.84
47 | GACTGC | 3.44 ± 0.14 | 3.38 ± 0.99 | 4.88 ± 1.6
48 | ATCATC | 3.27 ± 0.66 | 4.72 ± 0.78 | 6.25 ± 2.5
49 | ATTTAT | 3.82 ± 1.8 | 4.84 ± 0.46 | 7.02 ± 3
50 | ATACTT | 1.93 ± 1.3 | 1.97 ± 0.58 | 2.62 ± 1.1

Row | Sequence | relative kcat/Km [1] | relative kcat/Km [2] | relative kcat/Km [3]
51 | ATTTAA | 3.55 ± 1.8 | 4.39 ± 0.62 | 5.24 ± 1.9
52 | GTCATA | 4.4 ± 2 | 4.91 ± 0.65 | 7.54 ± 3
53 | ATTTGC | 3.17 ± 0.9 | 3.69 ± 0.87 | 5.35 ± 1.6
54 | ATCAAA | 3.96 ± 1.9 | 5.34 ± 0.78 | 7.44 ± 3.2
55 | CTCAAG | 2.69 ± 2 | 2.93 ± 1.3 | 4.67 ± 1.1
56 | ATATAT | 3 ± 0.9 | 4.49 ± 0.51 | 6.84 ± 3.3
57 | CATTTC | 2.59 ± 0.64 | 2.31 ± 0.88 | 4.06 ± 1.9
58 | CTCTCA | 3.31 ± 1.3 | 4.49 ± 0.63 | 5.72 ± 1.9
59 | TATTAT | 4.02 ± 1.1 | 5.95 ± 1.7 | 9.03 ± 4.1
60 | TATCAC | 4.08 ± 2.5 | 4.88 ± 0.12 | 7.11 ± 2.8
61 | ACCATT | 2.5 ± 1.4 | 2.84 ± 0.28 | 4.27 ± 1.3
62 | CCTCCC | 0.874 ± 0.5 | 1.06 ± 0.17 | 1.57 ± 0.17
63 | CACAAG | 1.66 ± 0.94 | 1.78 ± 0.81 | 3.72 ± 0.99
64 | TCGTAT | 4.13 ± 0.92 | 4.78 ± 0.97 | 7.28 ± 3.4
65 | GATTGG |  |  | 0.409 ± 0.2
66 | AGCAGC | 2.23 ± 0.55 | 2.28 ± 0.13 | 3.24 ± 0.54
67 | TTCTTT | 4.38 ± 0.77 | 6.36 ± 1.2 | 8.65 ± 4
68 | GTTAAG |  | 1.6 ± 0.16 | 2.65 ± 0.77
69 | CTAGAT |  | 1.15 ± 0.17 | 1.83 ± 0.17
70 | CTCGTC | 2.68 ± 0.76 | 3.41 ± 0.98 | 5.19 ± 2
71 | AAGGGA |  |  | 1.11 ± 0.65
72 | TTCAGA | 5.95 ± 2.5 | 6.69 ± 1.9 | 10.5 ± 4.5
73 | GCCTTT | 3.36 ± 1.7 | 3.71 ± 0.066 | 5.06 ± 1.7
74 | GATGAG |  |  | 0.577 ± 0.44
75 | ACATAC | 3.09 ± 1.3 | 3.78 ± 0.48 | 6.1 ± 2.7

Row | Sequence | relative kcat/Km [1] | relative kcat/Km [2] | relative kcat/Km [3]
76 | AATGTT | 0.792 ± 0.16 | 0.821 ± 0.55 | 1.29 ± 0.62
77 | CGTTGT | 0.465 ± 0.32 |  | 1.21 ± 0.9
78 | TACCAT | 3.78 ± 1.5 | 5.08 ± 1.6 | 7.73 ± 3.6
79 | TTGTAG | 2.4 ± 1.1 | 1.92 ± 0.36 | 3.78 ± 0.77
80 | TCAGCC | 2.48 ± 0.96 | 2.37 ± 0.56 | 3.15 ± 0.59
81 | AAATCA | 1.55 ± 0.36 | 1.42 ± 0.17 | 1.8 ± 0.46
82 | CTAATT | 2.55 ± 1 | 1.92 ± 0.32 | 2.36 ± 0.52
83 | CTCTAA | 4.48 ± 1.2 | 6.21 ± 1.1 | 8.82 ± 3.7
84 | CCCAAT | 2.73 ± 0.86 | 3.48 ± 0.28 | 5.27 ± 1.6
85 | ATAGTC | 1.61 ± 0.89 | 1.42 ± 1 | 1.68 ± 0.75
86 | GGTTAT | 0.926 ± 0.33 | 1.69 ± 0.19 | 2.83 ± 1.2
87 | GTCAAA | 4.62 ± 1.6 | 5.99 ± 1.9 | 8.75 ± 3.3
88 | AGTTTT | 2.68 ± 0.23 | 3.38 ± 0.73 | 5.01 ± 1.8
89 | CCTACG |  |  | 1.4 ± 0.03
90 | TAATCT | 1.87 ± 1.1 | 3.08 ± 0.23 | 4.22 ± 1.6
91 | TACGCG | 1.87 ± 1.1 | 1.66 ± 0.44 | 3.13 ± 0.89
92 | CACATC | 2.93 ± 1 | 3.64 ± 0.86 | 5.53 ± 2.1
93 | TGAACT | 1.41 ± 0.67 | 1.85 ± 0.71 | 2.58 ± 0.76
94 | TCGTAC | 4.21 ± 1.1 | 5.11 ± 1.9 | 7.91 ± 3.5
95 | AACTGA | 2.11 ± 1.8 | 1.88 ± 0.34 | 3.9 ± 0.84
96 | TGGGAA |  | 1.31 ± 0.98 | 1.24 ± 0.69
97 | GTATGG |  | 0.253 ± 0.21 | 1.01 ± 0.7
98 | TTTCAA | 2.81 ± 1.9 | 2.95 ± 0.37 | 4.9 ± 2.3
99 | CTCCAG | 2.81 ± 1.9 | 2.34 ± 0.026 | 4.6 ± 1.3
100 | CAGATT | 1.72 ± 0.68 | 2 ± 0.1 | 2.79 ± 0.81
